TLR4-MyD88 BLA: inhibitors of human TLR4-MyD88 binding. inhibition, % at 8.4 µM. HeLa CL3-4 TLR4/MyD88 BLA complementation, FRET ratio. 200,000 tested, 0.18% active; in the data active = inhibition above about 25%;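 also: 0% = vehicle and 100% = reference inhibitor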
NOD2-RIPK2 inh: blocks binding of human NOD2 to RIPK2; O43353; CHO BLA complementation NOD2-RIPK2, CCF4 ratio; inhibition, % at 4.98 µM; 360,000 tested, 0.38% active; AID 624267; in the data active = inhibition above about 21%;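 also: 0% = vehicle only and 100% = reference blocker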
Mcl1 Bid PPI: Mcl-1/Bid interaction inhibition; AID 1021; Q07820; inhibition, % at 21.7 µM; TR-FRET Mcl-1/Bid-Dy647 peptide binding, 1536-well; 220,000 tested, 0.97% active;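 active = compounds that cut the binding signal by more than half at the single screening dose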;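 also: His-tagged Mcl-1 with europium anti-His antibody binding Bid BH3 peptide; 0% = Mcl-1 plus peptide wells and 100% = peptide-only wells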
Bim-Mcl-1: disrupts Bim peptide binding to human Mcl-1 | 190,000 tested, 0.1% active | inhibition, % at 10 µM | Bead-based flow cytometry, Bim peptide-Mcl-1 binding | AID 1009 | Q07820; in the data active = inhibition above about 40%;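 also: 0% = no compound tracer wells and 100% = peptide blocker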
Mcl1 Noxa PPI: Mcl-1/Noxa interaction inhibition | Q07820 | TR-FRET Mcl-1/Noxa peptide binding, 2 h | inhibition, % at 21.7 µM | 220,000 tested, 1.5% active | AID 1022;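 active = compounds that cut the protein-peptide binding signal by more than 50% relative to plate controls in a single-dose test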;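 also: His-tagged Mcl-1 with rhodamine Noxa BH3 peptide and terbium anti-His antibody; 0% = Mcl-1 plus Noxa peptide wells and 100% = peptide-only wells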
TLR9-MyD88 inh: blocks human TLR9 binding to MyD88; Q9NR96+Q99836; CHO BLA complementation TLR9-MyD88, CCF4 FRET ratio; inhibition, % at 4.98 µM; 340,000 tested, 0.21% active;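 active = inhibition above the mean over all tested compounds plus 3 SD, cut at about 21% in these data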;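 also: 0% = DMSO only wells and 100% = clavulanate BLA inhibitor control wells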
* marks the source's active call; other numbers are inactive results; · = not tested or not shown. This is a sample that favours compounds with a hit; in the whole collection about 1.8% have one here.

SMILES	TLR4-MyD88 BLA	NOD2-RIPK2 inh	Mcl1 Bid PPI	Bim-Mcl-1	Mcl1 Noxa PPI	TLR9-MyD88 inh
CSc1nnc2ccc(-c3cccs3)nn12	-6	-17	-5	42*	3	0
COC(=O)CS(=O)(=O)c1nnc([C@H](Cc2ccccc2)NC(=O)OC(C)(C)C)o1	8	46*	-17	-4	14	-2
CCN(CC)CC(C)(C)C(=O)/C=C/c1ccc(/C=C/C(=O)C(C)(C)CN(CC)CC)cc1	·	84*	·	·	·	21
CCOC(=O)C1CCCN(C(=O)c2cccs2)CC1 (stereo not drawn)	·	-1	·	·	·	·
COc1cccc(NC(=O)c2ccc(N3C(=O)C4CCC(C)CC4C3=O)cc2)c1 (stereo not drawn)	·	5	·	·	·	-8
COc1ccc(C(=O)NC(=S)SCC(=O)O)cc1	·	-5	-11	·	13	3
CCOC(=O)CC1(c2ccccc2)CCOC(C)(C)C1 (stereo not drawn)	-3	-16	-30	3	9	-7
O=C(CCn1c(=O)c2cccn2c2cccnc21)NCc1cccc(Cl)c1	·	-3	·	·	·	-5
O=C(CSc1nnc(-c2ccco2)o1)c1ccc[nH]1	-3	-6	-25	-23	56*	-9
CCCCCNC(=O)C(c1cc2ccccc2o1)n1c(=O)c(-c2ccco2)nc2ccccc21 (stereo not drawn)	·	-12	·	·	·	·
Cc1ccc2c(CC(=O)Nc3cccc(S(=O)(=O)N4CCOCC4)c3)coc2c1	-9	-6	-5	0	13	1
CCS(=O)c1ccccc1C(=O)OC(C)C(=O)Nc1ccc(S(=O)(=O)N2CCCC2)cc1 (stereo not drawn)	·	-6	·	·	·	-5
CCOC(=O)C1CCN(C(=O)c2cc3c(-c4ccc(OC)c(OC)c4)nn(C)c3s2)CC1	9	-11	-11	-1	12	13
O=C1CCCN1CCCNc1ncnc2c1[nH]c1ccc(Cl)cc12	4	-7	-3	-1	11	-6
CCOC(=O)N1CCN(C(=O)c2ccc3c(=O)n(Cc4ccc(OC)cc4)c(=S)[nH]c3c2)CC1	1	-11	-35	9	18	0
Cc1c(C(=O)N/N=C/c2cccnc2)nnn1-c1nonc1N	·	5	·	·	·	-13
O=C(O)C/C(=C\c1cccc(NC(=O)c2ccccc2Cl)c1)c1nc2ccccc2s1	·	-4	-20	·	65*	1
CCOc1ccc(OCC(=O)Nc2ccc(S(=O)(=O)Nc3cc(C)nc(C)n3)cc2)cc1	-10	-4	2	-4	68*	8
CCN(CC)c1ccc(NC(=O)c2ccc3c(c2)c(C)c(C)n3C)cc1	7	-2	-4	0	77*	-3
CN(Cc1ccccc1)C(=O)c1[nH]cnc1C(=O)Nc1ccccc1F	·	7	·	·	·	5
COc1ccc(N2CCC(CNS(=O)(=O)c3cccc(C(F)(F)F)c3)C2)cc1 (stereo not drawn)	-11	-1	6	0	80*	4
Cc1n[nH]c(=S)n(NC(=O)/C=C/C(=O)Nn2c(=S)[nH]nc(C)c2=O)c1=O	0	-4	-43	-3	87*	0
CC(C)c1[nH]nc2c1C(c1cccnc1)C(C#N)=C(N)O2 (stereo not drawn)	2	5	92*	-2	3	4
Cc1ccsc1C(=O)Nc1n[nH]c(C(F)(F)F)n1	·	-7	-5	·	-6	-11
COc1ccc2nc3ccccc3nc2c1N	·	2	-86	·	55*	-8
SMILES	TLR4-MyD88 BLA	NOD2-RIPK2 inh	Mcl1 Bid PPI	Bim-Mcl-1	Mcl1 Noxa PPI	TLR9-MyD88 inh
CCOc1ccccc1-n1nnnc1SCC(=O)NC(=O)NCc1ccco1	24	-9	-83	2	53*	2
O=C(N/C=C/c1ccco1)NCc1ccccc1	-8	-2	-65	0	64*	2
CCOc1ccc(NC(c2ccccn2)c2oc(CO)cc(=O)c2O)cc1 (stereo not drawn)	-2	-1	-73	-4	63*	-12
Cc1cccc(Nc2nnc(SC/C(O)=C(\C#N)c3nc4ccccc4[nH]3)s2)c1	5	-13	-23	-3	52*	-10
O=S(=O)(c1ccc(-c2nnco2)cc1)N1CCCCC1	·	-4	·	·	·	0
Cc1cccc(Cn2c(N3CCN(C)CC3)nc3c2c(=O)[nH]c(=O)n3C)c1	·	9	·	·	·	1
O=C(NCC1CCCO1)c1ccc(Cn2c(=S)[nH]c3ccccc3c2=O)cc1 (stereo not drawn)	-17	0	-27	-2	81*	6
CC1C(=O)N2CCCc3cc(S(=O)(=O)NCc4ccccc4Cl)cc1c32 (stereo not drawn)	·	1	·	·	·	1
CC1(C)Cc2cccc(OCC(=O)NCc3cccs3)c2O1	·	0	·	·	·	-1
NS(=O)(=O)c1ccc(NC(=O)COc2ncnc3sccc23)cc1	·	-6	-3	·	32	3
COc1ccccc1NC(=O)COC(=O)C1=NN(c2ccccc2)C(=O)CC1	·	-50	·	·	·	-3
O=C1C(=Cc2cccn2-c2ccccc2)C(=O)c2ccccc21	0	-3	73*	4	102*	-7
C=CCn1c(O)c(N=O)c2ccccc21	·	5	-27	·	8	-3
O=C1CNC(=S)N1Cc1ccccc1Cl	·	-11	·	·	·	7
Cc1ccc(/C=C/C(=O)Nc2sc3c(c2C#N)CCCC3)o1	14	-6	14	-4	51*	-1
C=CCc1c(C)[nH]c2c(OC)cccc2c1=S	0	0	26	-1	60*	-5
Cc1cc(S(=O)(=O)N2CCOCC2)ccc1OCC(=O)NCc1ccccn1	·	-5	·	·	·	-8
O=C1c2ccccc2C(=O)N1c1cccc(-c2csc(Nc3ccc4c(c3)OCO4)n2)c1	0	·	38	1	62*	·
c1ccc(-c2cc(-c3nnc4n3N=C(c3ccc5ccccc5c3)CS4)[nH]n2)cc1	5	-9	58*	0	31	-8
CCCOc1ccc(Cc2nn3c(=O)/c(=C/c4ccco4)sc3nc2=O)cc1	15	-1	0	-4	75*	-4
Nc1c(C(=O)N2CCCCC2)sc2nc3c(cc12)CCCC3	·	-3	·	·	·	0
O=c1c2c(nc3cc(-c4ccc(F)cc4)[nH]n13)CCCC2	-16	-1	-24	0	52*	-9
COc1ccc(Cn2ccnc2SCC(=O)Nc2ccc(F)cc2F)cc1	·	1	·	·	·	-2
CCN(c1ccc(NC(=O)COC(=O)c2ccc(C)s2)cc1)C(C)C	2	3	-8	-1	63*	-4
O=[N+]([O-])c1ccccc1/C=N/n1c(-c2cccnc2)n[nH]c1=S	2	-7	-37	-9	46	12
Cc1ccccc1-c1cnc(C(O)c2cc(Cl)cc(Cl)c2)[nH]1 (stereo not drawn)	·	3	·	·	·	·
COc1ccc(N2CCC(CNC(=S)Nc3cccc(C)c3)C2)cc1 (stereo not drawn)	2	4	-73	3	73*	-9
CC(C)C(=O)NC(c1cccs1)c1cc([N+](=O)[O-])c2cccnc2c1O (stereo not drawn)	-5	6	55*	-7	63*	-3
